The results in this text go back to PubChem BioAssay (NCATS).

Where “and” joins values, the source holds several entries; their conditions need not be identical. Equal entries are not always repeated. Inconclusive results are not listed. Where a structure was tested more than once in an assay, its records may differ in their call. Calls of active or inactive are those of the source. Unless noted, the call rests on the fitted dose curve; in most records, active means well fitted curve in the direction sought with a large enough effect; inconclusive means small, poorly fitted or top-dose-only effect, or another doubt; inactive means no such curve, though single readings can be large; an effect the other way counts as inactive or inconclusive.

Experiment [1] is described as follows: Cellular Toxicity (caspase-3) HepG2 (AID 654). Further: potency means the concentration at half of the fitted maximal effect.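 On caspase-3 activation: cells exposed to compound for 16 hours before reading.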 A digest of the protocol:
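Caspase 3/7 activation is measured as a luminescence increase (aminoluciferin substrate) after 16 h compound exposure of human hepatocarcinoma HepG2 cells. AC50 values are Hill fits, scaled between DMSO baseline and 100 uM tamoxifen stimulation.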

Experiment [2] is described as follows: Cellular Toxicity (caspase-3) Jurkat (AID 655).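 Further: cells exposed to compound for 16 h at 37 °C before reading.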 Further: potency means the concentration at half of the fitted maximal effect. In outline:
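Luminescent Caspase-Glo 3/7 read-out (20 min, room temperature) after 16 h compound treatment at 37 C of 5000 Jurkat cells per well. AC50 derived by Hill-equation fitting, scaled between DMSO basal and 100 uM tamoxifen stimulation.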

Experiment [3] in a line: Cellular Toxicity (caspase-3) HUV-EC-C (AID 656). A digest of the protocol: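 Luminescent Caspase-Glo 3/7 readout after 16 h, 37 °C compound exposure of HUV-EC-C endothelial cells, 1000 per well, complete medium. AC50 derived by Hill fitting, with DMSO as baseline and 100 uM tamoxifen as full activation.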
Experiment [4] in a line: Cellular Toxicity (caspase-3) SHSY5Y (AID 657). A digest of the protocol: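 Luminescent Caspase-Glo 3/7 read-out, 1 hr room temperature, follows 16 hours of compound treatment of SH-SY5Y cells at 37 °C. Normalization: DMSO basal, 10 uM staurosporine as 100%; AC50 values from Hill-equation concentration-response fits.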
Experiment [5] can be described thus: Cellular Toxicity (caspase-3) BJ (AID 658). A digest of the protocol:
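Plated BJ cells (1000/well) rested 5 hr, received compound for 16 hr at 37 °C, then Caspase-Glo 3/7 reagent for 1 hr at room temperature before luminescence reading.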

Experiment [6] in a line: Cellular Toxicity (caspase-3) MRC-5 (AID 659). Further: potency means the concentration at half of the fitted maximal effect. To be noted: Potency: caspase-3 activation. A digest of the protocol:
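Apoptosis readout in MRC-5 cells: luciferase light generated after caspase 3/7 cleaves a peptide-aminoluciferin substrate, measured post 16 hr compound incubation at 37 °C.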

Experiment [7] in a line: Cellular Toxicity (caspase-3) Mesangial (AID 660).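 Further: combined caspase 3 and 7 activity read by Caspase-Glo luminescence; cells exposed to compound for 16 h before the caspase read.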 A digest of the protocol:
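Caspase 3/7 activation measured by Caspase-Glo 3/7 luminescence (20 min, room temperature) following 16 h exposure of mesangial cells (1000/well); AC50 from Hill-equation fit, normalized to DMSO and 100 uM tamoxifen.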

Experiment [8] in a line: Cellular Toxicity (caspase-3) SK-N-SH (AID 661). In outline: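 Caspase 3/7 activation was read by luminogenic substrate cleavage after 16 hour treatment of SK-N-SH cells. Signal was scaled between DMSO and 10 uM staurosporine, and concentration-response data were fitted with the Hill equation for AC50.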
The nature of experiment [9]: Cellular Toxicity (caspase-3) H-4-II-E (AID 663).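 Further: cells exposed to compound for 16 hr before readout.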 A digest of the protocol:
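Caspase 3/7 activation measured in H-4-II-E cells in complete culture medium after 16 hr treatment at 37 °C, using luciferase-coupled substrate readout; AC50 values come from Hill-equation fits of normalized concentration-response data.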

Experiment [10] can be described thus: Cellular Toxicity (caspase-3) Hek293 (AID 664).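 Further: cells exposed to compound for 16 h at 37 °C before readout.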 In outline:
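Concentration-response qHTS: caspase 3/7 activation measured by luminescent aminoluciferin substrate cleavage after 16 h compound exposure of Hek 293 cells. AC50 from Hill equation, with DMSO as basal and 100 uM tamoxifen as 100%.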

Experiment [11] in a line: Cellular Toxicity (caspase-3) N2a (AID 665).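 Further: compound exposure lasted 16 h at 37 °C before readout.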 In outline:
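Caspase-3/7 activation measured as luminescence from Caspase-Glo reagent (1 h, room temperature) after 16 h compound exposure of mouse N2a cells. AC50 values from Hill-equation concentration-response, scaled between DMSO and 10 uM staurosporine.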

Experiment [12] can be described thus: Cellular Toxicity (caspase-3) NIH 3T3 (AID 666).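 Further: caspase signal read after 16 h compound exposure.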 In outline: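 Caspase-Glo 3/7 luminescence reported caspase activation in 1000 NIH 3T3 cells/well after 16 h compound exposure at 37 C. DMSO set basal and 100 uM tamoxifen set 100% stimulation; concentration-response modeled with the Hill equation for AC50.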
Experiment [13] in a line: Cellular Toxicity (caspase-3) Renal Proximal Tubule (AID 667).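 Further: cells exposed to compound for 16 hours at 37 °C before detection.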 In outline:
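Caspase 3/7 activation measured by luminescent aminoluciferin release in primary rat proximal tubule cells after 16 hr compound exposure at 37 °C. AC50 from Hill-fitted concentration-response, scaled between DMSO and 10 uM staurosporine.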

Experiment [14] addresses Cytochrome P450 3A4 (Homo sapiens) (UniProt P08684). Nature of the experiment: qHTS Assay for Inhibitors and Substrates of Cytochrome P450 3A4 (AID 884). Further: nearly all actives have a fitted effect of over 50% in size. Further: potency means the concentration at half of the fitted maximal effect. A digest of the protocol: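 Luminescent readout of luciferin produced by CYP3A4 (20 nM) dealkylation of Luciferin-PPXE, 25 uM (its KM). NADPH-driven reaction ran 60 min at RT after 10 min compound preincubation; data scaled to 57 uM ketoconazole as 100% inhibition.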
For orientation: Quantitative high-throughput screening tests each substance at several concentrations.

In experiment [15] the target is 3',5'-cyclic-AMP phosphodiesterase 4B (Homo sapiens) (UniProt Q07343). Nature of the experiment: qHTS Assay for Inhibitors of PDE-IV (AID 607; active means well fitted activation curve with a large enough effect in the main read-out, with a control signal flat, not every such curve was filed as active). In outline:
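Live HEK293 cells with a modified cyclic nucleotide-gated (CNG) channel report intracellular cAMP via membrane-potential dye fluorescence (ex 535/em 590 nm). Endogenous PDE-IV was targeted. Compounds were tested at up to 22.9 uM final; RO 20-1724 100 uM served as control.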

Experiment [16] concerns the target Cytochrome P450 3A4 (Homo sapiens) (UniProt P08684). Put plainly: qHTS Assay for Activators of Cytochrome P450 3A4 (AID 885). Further: nearly all actives have a fitted effect of over 65% in size. In outline:
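Using 20nM recombinant human CYP3A4 in potassium phosphate (200mM), substrate Luciferin-PPXE at 25uM, luminescent luciferin detection followed a 60-min RT NADPH reaction; data scaled to 57 uM ketoconazole.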

The target of experiment [17] is Cytochrome P450 2D6 (Homo sapiens) (UniProt P10635). Nature of the experiment: qHTS Assay for Inhibitors and Substrates of Cytochrome P450 2D6 (AID 891). Further: nearly all actives have a fitted effect of over 60% in size. Further: potency means the concentration at half of the fitted maximal effect. In outline: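 Luminescent read-out of luciferin formed by 5 nM human CYP2D6 demethylating 30 uM Luciferin-ME EGE (Km level) over 60 min at room temperature after NADPH regeneration addition. Data normalized to full inhibition by 1.43 uM quinidine.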
Sequence of Cytochrome P450 2D6 (Homo sapiens) (P10635 whole entry, looked up): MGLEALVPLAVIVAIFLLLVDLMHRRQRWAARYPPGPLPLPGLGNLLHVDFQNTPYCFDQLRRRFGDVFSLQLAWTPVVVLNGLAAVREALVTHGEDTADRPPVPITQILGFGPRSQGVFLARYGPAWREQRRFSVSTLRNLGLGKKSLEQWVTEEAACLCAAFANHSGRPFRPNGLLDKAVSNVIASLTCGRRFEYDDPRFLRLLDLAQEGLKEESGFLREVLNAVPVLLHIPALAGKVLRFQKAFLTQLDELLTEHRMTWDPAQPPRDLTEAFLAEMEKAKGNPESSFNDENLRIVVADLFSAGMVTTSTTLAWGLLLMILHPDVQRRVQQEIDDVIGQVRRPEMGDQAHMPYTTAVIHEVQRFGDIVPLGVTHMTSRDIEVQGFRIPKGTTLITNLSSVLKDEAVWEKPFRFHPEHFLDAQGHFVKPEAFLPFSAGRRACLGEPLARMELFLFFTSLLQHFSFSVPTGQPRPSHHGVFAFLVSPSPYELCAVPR

In experiment [18] the target is Guanine nucleotide-binding protein G(i) subunit alpha-1 (Homo sapiens) (UniProt P63096). Put plainly: qHTS Assay for Inhibitors of RGS12 GoLoco Motif Activity (Green Fluorophore) (AID 879).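 Further: negative values mean loss of peptide binding seen as reduced polarization.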 In outline:
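A drop in FITC polarization marked displacement of the FITC-tagged RGS12 GoLoco peptide (10 nM) from Gαi1 (50 nM). Compounds were incubated 10 min at room temperature in Tris pH 7.5 buffer containing 150 mM NaCl, 0.1 mM GDP and 0.05% NP40; unlabeled peptide titration served as control.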

Experiment [19] can be described thus: qHTS Assay for Identification of Small Molecule Antagonists for NFkB Signaling Pathway (AID 895; active means well fitted inhibition curve with a large enough effect in the signal ratio, with a control signal flat, not every such curve was filed as active; the % refers to the signal ratio). In outline: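 NFkB-bla ME-180 cervical carcinoma cells with beta-lactamase reporter under NFkB response element; compounds added, then TNF alpha at 10 pM final (EC50), 5 h at 37 C. LiveBLAzer substrate 2 h, room temperature; emission 460/530 nm at 405 nm excitation.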

Sequence of Cytochrome P450 3A4 (Homo sapiens) (P08684 whole entry, looked up): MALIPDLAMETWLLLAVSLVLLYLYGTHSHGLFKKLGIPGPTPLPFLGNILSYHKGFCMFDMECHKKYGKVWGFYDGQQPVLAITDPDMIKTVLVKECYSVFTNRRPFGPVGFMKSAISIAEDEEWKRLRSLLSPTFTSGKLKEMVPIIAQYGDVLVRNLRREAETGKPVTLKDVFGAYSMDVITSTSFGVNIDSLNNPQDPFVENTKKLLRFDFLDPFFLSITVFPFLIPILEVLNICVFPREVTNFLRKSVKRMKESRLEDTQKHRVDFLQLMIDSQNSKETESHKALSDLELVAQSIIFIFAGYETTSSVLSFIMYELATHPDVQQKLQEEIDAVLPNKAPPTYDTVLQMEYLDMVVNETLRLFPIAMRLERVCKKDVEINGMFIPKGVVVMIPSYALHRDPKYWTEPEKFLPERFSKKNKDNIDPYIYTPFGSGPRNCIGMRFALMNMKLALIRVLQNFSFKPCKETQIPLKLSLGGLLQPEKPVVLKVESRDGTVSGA
Sequence of 3',5'-cyclic-AMP phosphodiesterase 4B (Homo sapiens) (Q07343 whole entry, looked up): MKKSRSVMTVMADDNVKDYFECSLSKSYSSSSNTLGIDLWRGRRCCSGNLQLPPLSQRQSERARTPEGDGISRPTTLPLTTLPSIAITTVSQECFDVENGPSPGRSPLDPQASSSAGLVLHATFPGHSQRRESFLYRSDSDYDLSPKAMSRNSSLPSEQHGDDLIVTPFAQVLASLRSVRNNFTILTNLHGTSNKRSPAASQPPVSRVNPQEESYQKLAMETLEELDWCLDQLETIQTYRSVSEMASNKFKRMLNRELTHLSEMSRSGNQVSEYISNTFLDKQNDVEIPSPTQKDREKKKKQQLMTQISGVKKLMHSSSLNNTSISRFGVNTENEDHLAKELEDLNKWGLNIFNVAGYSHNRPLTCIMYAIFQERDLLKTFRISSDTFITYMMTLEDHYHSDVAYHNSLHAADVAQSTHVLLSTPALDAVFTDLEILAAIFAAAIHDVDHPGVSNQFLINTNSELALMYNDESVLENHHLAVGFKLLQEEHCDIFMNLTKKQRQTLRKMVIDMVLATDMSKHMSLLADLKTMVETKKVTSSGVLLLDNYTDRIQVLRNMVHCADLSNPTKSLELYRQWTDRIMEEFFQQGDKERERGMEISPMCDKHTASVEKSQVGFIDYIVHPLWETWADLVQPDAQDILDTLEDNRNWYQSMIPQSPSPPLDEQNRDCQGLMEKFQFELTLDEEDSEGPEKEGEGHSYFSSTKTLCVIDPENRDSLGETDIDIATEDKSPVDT
Sequence of Guanine nucleotide-binding protein G(i) subunit alpha-1 (Homo sapiens) (P63096 whole entry, looked up): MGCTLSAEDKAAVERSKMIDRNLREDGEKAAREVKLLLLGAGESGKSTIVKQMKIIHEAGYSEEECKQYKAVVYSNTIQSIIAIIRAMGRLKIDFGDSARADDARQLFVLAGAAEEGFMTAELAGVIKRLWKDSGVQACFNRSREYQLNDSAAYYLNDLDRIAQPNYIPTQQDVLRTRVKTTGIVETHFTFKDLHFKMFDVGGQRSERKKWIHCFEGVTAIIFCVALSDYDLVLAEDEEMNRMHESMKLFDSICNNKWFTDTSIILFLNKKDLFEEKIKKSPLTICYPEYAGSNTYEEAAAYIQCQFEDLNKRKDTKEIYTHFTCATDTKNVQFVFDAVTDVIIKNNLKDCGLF

Turning to `CC12CCC(CC1)C(C)(C)O2`, the Potency result in [1], in experiment [2], in [6] and in experiment [14] was “inactive” in each case. The molecule was called inactive in [3], in experiment [4], in experiment [5], in experiment [7], in experiment [8] and in [9]. Besides, the result in experiment [10], in experiment [11], in [12] and in [13] was inactive.
Consider `COc1ccc2c(c1)C(=O)N(CCc1ccc(S(=O)(=O)NC(=O)NC3CCCCC3)cc1)C(=O)C2(C)C`, for which the molecule was classed as inactive in experiment [15] and in experiment [16].
With `NS(=O)(=O)c1cc2c(cc1Cl)NC(CSCc1ccccc1)=NS2(=O)=O`, the molecule was classed as inactive in [15] and in experiment [16]. Besides, the Potency in [14] is 25.1 µM (active).
For the molecule `NCCNCCNCCN`, the Potency result in [1], in experiment [2] and in experiment [6] was “inactive” in each case. In addition, the call in experiment [3], in [4], in experiment [5], in experiment [7], in [8] and in experiment [9] was inactive. The molecule was called inactive in experiment [10], in experiment [11], in experiment [12] and in [13].
As to `CCCCN1CCCC[C@H]1C(=O)Nc1c(C)cccc1C`, the result in experiment [15] and in [16] was inactive. In experiment [17], the Potency is 0.501 µM (active).
For `Nc1ccc(S(=O)(=O)NC(=O)c2ccccc2)cc1`, in experiment [15], the result was inactive. The Potency entry in [14] was “inactive”.
Turning to `CC1(C)[C@@H]2CC[C@@]1(C)C(=O)C2`, the Potency entry in experiment [1], in experiment [2], in [6] and in [14] was “inactive” each time. Moreover, the call in experiment [3], in experiment [4], in experiment [5], in [7], in [8] and in experiment [9] was inactive. Besides, the call in experiment [10], in experiment [11], in [12] and in experiment [13] was inactive.
For `CCn1cc(C(=O)O)c(=O)c2cnc(N3CCNCC3)nc21`, the outcome in [15] was inactive. In addition, the Potency entry in experiment [14] is “inactive”.
With `O=C1O[C@H]([C@@H](O)CO)C(O)=C1O`, the Potency result in [1], in experiment [2], in [6] and in experiment [14] was “inactive” each time. The molecule was classed as inactive in experiment [3], in [4], in experiment [5], in experiment [7], in [8] and in experiment [9]. For the same molecule, the molecule was classed as inactive in [10], in [11], in experiment [12] and in experiment [13].
For the molecule `COc1ccccc1O`, the Potency result in experiment [1], in experiment [2], in experiment [6] and in experiment [14] was “inactive” throughout. Also, the molecule was called inactive in experiment [3], in [4], in [5], in [7], in experiment [8] and in [9]. Further, the call in [10], in experiment [11], in [12] and in [13] was inactive.
Turning to `NC(=O)N/N=C/c1ccc([N+](=O)[O-])o1`, the Potency entry in experiment [1], in experiment [2] and in experiment [6] was “inactive” throughout. Besides, the result in [3], in experiment [4], in experiment [5], in experiment [7], in [8] and in experiment [9] was inactive. Moreover, the result in experiment [10], in [11], in experiment [12] and in experiment [13] was inactive.
Consider `Nc1ccc(S(=O)(=O)Nc2ccc(Cl)nn2)cc1`, for which, in experiment [15], the outcome was inactive. In experiment [14], the Potency entry was “inactive”.
As to `[Cl][In]([Cl])[Cl]`, the Potency entry in experiment [1], in [2], in [6] and in experiment [14] was “inactive” throughout. For the same molecule, the call in experiment [3], in experiment [4], in experiment [5], in experiment [7], in experiment [8] and in [9] was inactive. Besides, the molecule was called inactive in experiment [10], in [11], in experiment [12] and in experiment [13].
Regarding `C[C@]12C[C@H](O)[C@H]3[C@@H](CCC4=CC(=O)CC[C@@]43C)[C@@H]1CC[C@@H]2C(=O)CO`, the Potency entry in [1], in experiment [2] and in experiment [6] was “inactive” throughout. Besides, the outcome in experiment [3], in experiment [4], in experiment [5], in experiment [7], in experiment [8] and in [9] was inactive. Also, the call in experiment [10], in [11], in experiment [12] and in experiment [13] was inactive.
Take `CC1(C)OC(=O)NC1=O`: the molecule was classed as inactive in experiment [15]. The Potency entry in experiment [14] is “inactive”.
`NC(=O)c1ncn([C@@H]2O[C@H](CO)[C@@H](O)[C@H]2O)n1`: the Potency entry in [1], in experiment [2] and in experiment [6] was “inactive” throughout. Further, the call in experiment [3], in experiment [4], in [5], in [7], in experiment [8] and in experiment [9] was inactive. The molecule was classed as inactive in [10], in experiment [11], in experiment [12], in [13] and in experiment [18].
With `NCCNCCNCCNCCN`, the Potency entry in experiment [1], in experiment [2], in experiment [6] and in [14] was “inactive” each time. In addition, the molecule was called inactive in experiment [3], in [4], in [5], in experiment [7], in experiment [8] and in [9]. The outcome in experiment [10], in experiment [11], in experiment [12] and in experiment [13] was inactive.
In the case of `N=c1c[n+](N2CCOCC2)[n-]o1`, the call in experiment [15] and in experiment [18] was inactive. The Potency entry in [19] is “inactive”.
As to `O=C1c2c(O)cccc2Cc2cccc(O)c21`, the Potency entry in experiment [1], in experiment [2] and in experiment [6] was “inactive” in each case. The call in [3], in experiment [4], in [5], in experiment [7], in experiment [8] and in experiment [9] was inactive. For the same molecule, the outcome in experiment [10], in [11], in experiment [12] and in experiment [13] was inactive.
For the molecule `Cc1c(O)cccc1C(=O)N[C@@H](CSc1ccccc1)[C@H](O)CN1C[C@H]2CCCC[C@H]2C[C@H]1C(=O)NC(C)(C)C`, the Potency in [1] is 63.1 µM (active); in [2], 31.6 µM (active); in [6], 50.1 µM (active). The molecule was classed as inactive in experiment [3], in experiment [4], in experiment [5], in experiment [7], in experiment [11] and in experiment [12]. The molecule was called inactive in experiment [13].
As to `CC(C)C(=O)c1c(C(C)C)nn2ccccc12`, the Potency result in experiment [17] was “inactive and 39.8 nM (active)”.
Turning to `CCCCN(CCCC)CCCOC(=O)c1ccc(N)cc1`, the Potency in [17] was 0.0063 µM (active).
